# In PubChem BioAssay (NCATS):
# Records with an inconclusive call do not appear. Activity calls are given as the source filed them. Calls follow the shape of the dose curve; as a rule, active = well fitted inhibition curve with a large enough effect; inconclusive = small, poorly fitted or top-dose-only effect; inactive = no such curve, though single readings can be large or run the other way.
# Assay: BET inhibitor-based combinations targeting novel dependencies in MECOM-rearranged (r) AML: SET-2 cell line (AID 2202231); also: nearly all actives have a fitted effect of over 35% in size
# Conditions: SET-2 AML cells viability, CellTiter-Glo luminescence, 48 h; viability: active compounds read low, series mostly up to about 46 µM
# Text: Ecotropic viral insertion site 1 (EVI1) is located on chromosome 3q26.2 as part of the MECOM (MDS and EVI1 complex) locus. Under normal hematopoiesis, EVI1 is a regulator of hematopoietic stem cell maintenance and self-renewal and EVI1 levels decrease as the cells differentiate. In approximately 5-10% of de novo acute myeloid leukemia (AML) EVI1 is aberrantly expressed, including Chromosomal inv(3)(q21;q26.2) or t(3;3)(q21;q26.2) alterations (MECOM-r) that account for about 50% of AML with EVI1 overexpression 31. AMLs with high levels of EVI1 have a poor prognosis and an overall survival time averaging between 10-14 months. EVI1 overexpression confers resistance in leukemia cells, highlighting the need to develop new targeted therapies for EVI1 overexpressing AMLs.
# Here, we performed an unbiased chemical drug screening by evaluating the single agent activity of a collection of 2,480 oncology-focused, approved and investigational drugs (NCATS Mechanism Interrogation Plates, MIPE v5.0) against a panel of seven AML cell lines. These included four MECOM-r cell-lines (AML-191, AML-194, UCSD-AML1 and HNT-34) and three non-MECOM-r AMLs (MV4-11, OCI-AML3 and SET-2). Exploiting the mechanistic redundancy built in the library, we identified target-level sensitivities in MECOM-r AML cells and relative activity as compared to other AML subtypes.
# A collection of 2480 mechanistically annotated dugs (MIPE v5.0) was used to screen four 3q26.2 rearranged AML cell lines and three non-3q26.2 rearranged AML cell lines. This library purposely exploits redundancy by including multiple inhibitors of key onco-targets, while simultaneously encompassing mechanistic diversity, targeting more than 800 distinct mechanisms of action. Briefly, cells were seeded in 5 uL of growth media using a Multidrop Combi dispenser into 1536 well white polystyrene tissue culture treated plates (Corning) at a density of 500cells/well. For each cell-line, for each of the 2480 drugs in MIPE v5.0 library, an 11-point dose curve was generated via a 1536 pin-tool. Plates were incubated for 48 hr at standard incubator conditions, covered by a stainless steel gasketed lid to prevent evaporation. Cell viability was determined by luminescence based, Cell Titer Glo assay (Promega). In detail, 3 uL of Cell Titer Glo were added to each well and plates were incubated at room temperature for 15 min with a stainless-steel lid in place. Luminescence readings were taken using a Viewlux (PerkinElmer) with a 2 s exposure time per plate. Compound dose-response curves were normalized to DMSO and empty well controls on each plate. Quantitative drug activity data from dose-response curves was determined utilizing area Under the Curve (AUC) and Z-transformed AUC (Z-AUC, a mean-centering transformation applied to each individual cell-line screened).
# Potency is read from the fitted curve at half-maximal effect.
SMILES,viability,Potency,outcome
C[N+](C)(C)CC(=O)O,112% (inactive),,
COc1ccc(S(=O)(=O)N[C@@H](CNc2nc(C)nc(N3CCC(c4ccc5c(n4)NCCC5)CC3)c2C)C(=O)O)cc1,111% (inactive),,
C[C@H]1[C@H](C)CC[C@]2(C(=O)O)CC[C@]3(C)C(=CC[C@@H]4[C@@]5(C)CC[C@H](O)C(C)(C)[C@@H]5CC[C@]43C)[C@H]12,102% (inactive),,
C[C@H]1C[C@H]2[C@@H]3CCC4=CC(=O)C=C[C@]4(C)[C@H]3C(=O)C[C@]2(C)[C@@]1(O)C(=O)CO,116% (inactive),,
Cn1nccc1Nc1nccc(-c2cc3c(s2)C(C)(C)N(CCN2CCOCC2)C3=O)n1,105% (inactive),,
Cc1cc(O)cc2c1[C@]1(C)CC[C@H]3C(C)(C)CCC[C@]3(C)[C@H]1C2,50.3% (inactive),,
CN(C(=O)CNC(=O)/C=C/c1cccc(Cl)c1)C1CCS(=O)(=O)CC1,,0.662 µM (active),
CC(C)NCCCn1c(Sc2cc(Cl)cc(Cl)c2)nc2c(N)ncnc21,98.3% (inactive),,
CO[C@H]1O[C@@H]2O[C@@]3(C)CC[C@H]4[C@H](C)CC[C@@H]([C@H]1C)[C@@]24OO3,,20.9 µM (active),
COc1ccc(C(=O)CC2(O)C(=O)Nc3c(Cl)ccc(Cl)c32)cc1 (stereo not given),,0.934 µM (active),
C=CCNC1=C2CC(C)CC(OC)C(O)C(C)/C=C(\C)C(OC(N)=O)C(OC)/C=C/C=C(\C)C(=O)NC(=CC1=O)C2=O (stereo not given),,8.33 µM (active),
COc1ccc(S(=O)(=O)N(CCO)c2ccccc2CN(C)C/C=C/c2ccc(Cl)cc2)cc1,,20.9 µM (active),
CN(C)CCN1C(=O)c2cccc3cc(NC(N)=O)cc(c23)C1=O,,18.6 µM (active),
CN[C@H]1CN(c2ccc3c(=O)c(C(=O)O)cn(-c4nccs4)c3n2)C[C@@H]1OC,,2.41 µM (active),
Cc1ccc(C(=O)N(CCCN)[C@@H](c2oc3cc(Cl)ccc3c(=O)c2Cc2ccccc2)C(C)C)cc1,,0.166 µM (active),
CC(=O)Nc1cc(Oc2ccc3c(nc(Nc4ccc(F)cc4F)n3C)c2C)ccn1,,0.209 µM (active),
CCCC1(CCC)CCC2(CCN(CCCN(CC)CC)C2)CC1,,5.9 µM (active),
CNCCn1c(=O)c2cc(OC)c(OC)cc2c2cnc3cc4c(cc3c21)OCO4,,0.0241 µM (active),
C[C@H](NC(=O)[C@H]1NCC[C@@H]1O)c1ccc(-c2noc(CCC3CCCC3)n2)cc1,,,inactive; activator; fitted 0.0033 uM
Cc1nc(NC(=O)N2CCC[C@H]2C(N)=O)sc1-c1csc(C(C)(C)C)n1,98.3% (inactive),,

SMILES,viability,Potency,outcome
CN(C)C/C=C/C(=O)Nc1ccc(C(=O)N2CCC[C@@H](Nc3ncc(Cl)c(-c4c[nH]c5ccccc45)n3)C2)cc1,,5.9 µM (active),
NC(=O)c1ccc2nc(-c3ccc(C4(N)CCC4)cc3)c(-c3ccccc3)n2n1,98.4% (inactive),,
COc1ccc([C@@H](O)[C@@H](C)Oc2ccc([C@H]3O[C@H](c4ccc(O[C@H](C)[C@H](O)c5ccc(OC)c(OC)c5)c(OC)c4)[C@H](C)[C@H]3C)cc2OC)cc1OC,,13.2 µM (active),
COc1ccc2c(c1)c(C1=C(c3c[nH]c4ccccc34)C(=O)NC1=O)cn2CCCN(C)C,,23.5 µM (active),
Cc1cnc(-c2ccccc2C(C)C)nc1NCc1ccc(-n2ccnn2)cc1,86.2% (inactive),,
CCCCNc1ncc2c(-c3ccc(F)cc3)nn(CC3CCC(N)CC3)c2n1 (stereo not given),,14.4 µM (active),
O=c1cc(O)c(Cl)c[nH]1,115% (inactive),,
Cc1ccc(NC(=O)[C@H]2CCCN(C(=O)c3c(C)cccc3F)[C@H]2c2ccc(NC3CCCC3)cc2)cc1C(F)(F)F,94.7% (inactive),,
C[C@H]1CNCCCN1S(=O)(=O)c1cccc2cncc(F)c12,113% (inactive),,
C/C=C1\NC(=O)[C@H]2CSSCC/C=C\[C@H](CC(=O)N[C@H](C(C)C)C(=O)N2)OC(=O)[C@H](C(C)C)NC1=O,,0.0295 µM (active),
COc1ccc(OC)c(-c2nnc3ccc(-c4ccc(OC)c(O[C@@H]5CCOC5)c4)nn23)c1,,8.33 µM (active),
COc1ccc(-c2oc3c(CC=C(C)C)c(OC4O[C@H](CO)[C@@H](O)[C@H](O)[C@H]4O)cc(O)c3c(=O)c2OC2O[C@@H](C)[C@H](O)[C@@H](O)[C@H]2O)cc1 (stereo not given in full),116% (inactive),,
COCc1c(-c2ccc(NC(=O)Nc3cc(C(F)(F)F)ccc3F)c(F)c2)c2c(N)ncnn2c1CN1CCOCC1,,6.61 µM (active),
CN(C)c1ccc(Nc2nc(N)n(C(=O)c3c(F)cccc3F)n2)cc1,,18.6 µM (active),
Cc1c(F)ccc(C(=O)Nc2cc([N+](=O)[O-])ccc2N2CCN(C)CC2)c1Cl,110% (inactive),,
CN(C(=O)c1c(O)c2ccccc2n(C)c1=O)c1ccccc1,76.1% (inactive),,
COC(=O)/C=C/C(=O)OC,117% (inactive),,
CCc1c(C(=O)NNC(=O)[C@@H](O)c2cc(F)cc(F)c2)ccc(O)c1C,97.8% (inactive),,
O=C(/C=C/c1cccnc1)NCCCCC1CCN(C(=O)c2ccccc2)CC1,119% (inactive),,
OCCOc1ccc(/C(=C(/CCCl)c2ccccc2)c2ccccc2)cc1,,16.6 µM (active),
